From PubChem BioAssay AID589 (National Center for Advancing Translational Sciences (NCATS), 2007)
The whole screen tested about 59,000 compounds, of which about 6,200 (11%) were called active. Inconclusive results (about 9%) are left out. Rule as the data show it: active = max dye-equivalent concentration above about 10 nM; inconclusive = mostly about 1.1 nM to 9.6 nM; inactive = weaker than that. This excerpt belongs to a sample that is enriched for actives.

Experiment: qHTS Assay for Spectroscopic Profiling in 4-MU Spectral Region
Details: compound autofluorescence, 340/450 nm, 4-MU equivalents; hits give high values
In short: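 Compounds in 100 mM Tris, pH 8.0, sat 15 min at room temperature before fluorescence was read at 340 nm excitation/450 nm emission; a per-plate six-point 4-MU standard curve converted signals to dye-equivalent concentration at each compound concentration.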

| SMILES | max dye-equivalent concentration |
| --- | --- |
| O=C(Nc1ccc2c(c1)nc1n2CCCCC1)c1cc(S(=O)(=O)N2CCOCC2)ccc1Cl | inactive |
| CC(=O)O[C@]1(C(C)=O)CC[C@@H]2[C@@H]3C=C(C)C4=CC(=O)CC[C@@]4(C)[C@H]3CC[C@]21C | inactive |
| Cc1ccsc1C(=O)OCC(=O)c1cc2ccccc2o1 | inactive |
| O=C(Nc1ccc(Cl)cc1)c1ccsn1 | inactive |
| O=C1CC(c2ccccc2)C(=O)N1c1cccc(O)c1 (centres undefined) | inactive |
| CN(CCc1ccccn1)S(=O)(=O)c1ccc2c3c(cccc13)C(=O)N2 | 790 nM (active) |
| O=C(Nc1cccc(OCC(=O)N2CCOCC2)c1)C1CCCCC1 | inactive |
| COc1ccc(CSc2nc(N3CCOCC3)c3c(c2C#N)CC(C)(C)OC3)cc1 | 30 nM (active) |
| O=C(O)c1ccc(NC(=O)c2cccs2)cc1 | inactive |
| COc1ccccc1CNC(=O)CCCn1c(=O)c2ccccc2n(CC(=O)NC2CCCC2)c1=O | inactive |
| CN1CCN(c2ncncc2-c2ccc(C(=O)N(C)C)cc2)CC1 | inactive |
| Cn1c(NC(=O)c2ccco2)c(-c2ccccc2Cl)c(=O)c2ccccc21 | inactive |
| O=C(Nc1cccc(-c2nnc(-c3ccccc3)o2)c1)C1CCCO1 (centres undefined) | inactive |
| CCn1c(=N)c(S(=O)(=O)c2ccc(F)cc2)cc2c(=O)n3ccccc3nc21 | 590 nM (active) |
| COc1ccc(C2=CC(c3cccc(OC)c3)n3nnnc3N2)cc1 (centres undefined) | 13 nM (active) |
| Cc1ccc(S(=O)(=O)c2c(N)n(C)c3nc4ccccc4nc23)cc1 | 2500 nM (active) |
| CCOC(=O)N1CC=C2C(C#N)=C(N)C(C#N)(C#N)[C@H](c3cccs3)[C@H]2C1 | 27 nM (active) |
| CC(C)(C)NCC[C@@H](O)c1cc(C(F)(F)F)nc2c(C(F)(F)F)cccc12 | inactive |
| COC(=O)Cc1cc(=O)n(-c2nc3ccccc3s2)[nH]1 | inactive |
| O=C(Nc1nnc(CCc2ccccc2)s1)C1CCCO1 (centres undefined) | inactive |
| CCn1cc(C(=O)NCc2ccc3c(c2)OCO3)c2cc(OC)c(OC)cc2c1=O | inactive |
| COc1ccc(CN2C(=O)CN=C2Nc2ccc(C)cc2C)cc1 | inactive |
| CCS(=O)(=O)N1CCCC(C(=O)NCc2ccc(C)cc2)C1 (centres undefined) | inactive |
| CCCCOC(=O)NCN1C(=O)C2C3C=CC(C3)C2C1=O (centres undefined) | inactive |
| Nc1cc(=O)nc(SCc2ccccc2)n1Cc1ccco1 | inactive |
| CC(C)NC(=O)N1CC[C@@]2(CCCN(C(=O)c3cccn3C)C2)C1 | inactive |

| SMILES | max dye-equivalent concentration |
| --- | --- |
| CC1CCCCN1CC(=O)NCc1ccc2c(c1)OCO2 (centres undefined) | 51 nM (active) |
| COc1ccc(N(C(=O)c2cccnc2)S(=O)(=O)c2ccc3c(c2)n(C)c(=O)n3C)cc1 | inactive |
| Cc1cc(=O)oc(C)c1C(=O)NC1CC(C)(C)NC(C)(C)C1 | inactive |
| Cc1cnc(CNc2cc(-c3c(C)noc3C)ncn2)cn1 | 18 nM (active) |
| CC(c1nnc(SCC(=O)Nc2sccc2C#N)n1-c1ccc(Cl)cc1)N(C)C (centres undefined) | inactive |
| Cc1ccccc1N1CC(c2nc3ccccc3[nH]2)CC1=O (centres undefined) | inactive |
| COc1ccc2[nH]cc(CCNc3nc(-c4cccc(NS(C)(=O)=O)c4)nc4ccccc34)c2c1 | inactive |
| COCCNC(=O)CN(C(=O)CCC(=O)Nc1cc(C)on1)c1ccc(C)cc1C | inactive |
| O=C(CNS(=O)(=O)c1cccc(C(F)(F)F)c1)Nc1ccccc1F | inactive |
| Cn1nnnc1SCC(=O)N1CCN(C(c2ccccc2)c2ccccc2)CC1 | inactive |
| Cc1ccc(OCC(=O)Nc2ccc(-c3nnc(-c4ccco4)o3)cc2)cc1 | inactive |
| COc1ccc2oc(C)c(NC(C)=O)c2c1 | inactive |
| CC(C)(C)n1nnnc1C(c1cccs1)N(Cc1cccnc1)CC1CCCO1 (centres undefined) | inactive |
| COc1ccc(-c2cc3ccc(OCc4nn[nH]n4)cc3oc2=O)cc1 | 8100 nM (active) |
| Cn1c(SCC(=O)OC2CCCCC2)nnc1-c1ccc(S(=O)(=O)N2CCCC2)cc1 | inactive |
| Nn1c(SCC(=O)NC(=O)NC2CCCC2)nnc1-c1ccccc1F | inactive |
| CCCCCOC(=O)NCCOC(=O)Nc1ccc(C(=O)OCC)cc1 | inactive |
| Cc1cc(C)c2cc(CN(Cc3cccs3)Cc3nnnn3CC3CCCO3)c(=O)[nH]c2c1 (centres undefined) | inactive |
| Nc1nonc1-c1noc(-c2ccc(Br)o2)n1 | inactive |
| Cn1c(=O)[nH]c(=O)c2c1nc(Br)n2CCCCSc1nc2ccccc2o1 | inactive |
| Cc1nnc(NC2=NCCCCC2)o1 | inactive |
| CCCOc1ccc(NC(=O)C2CCCNC2=O)cc1 (centres undefined) | inactive |
| O=C1CC(c2cccc(F)c2)C2=C(CCCC2=O)N1 (centres undefined) | inactive |
| CC(=O)Nc1ccc(S(=O)(=O)Nc2cccc(NC(=O)C(C)(C)C)c2)cc1 | inactive |
| Cc1noc(C)c1C(=O)NC(C)c1ccc2c(c1)OCO2 (centres undefined) | inactive |
| CC(C)CCNC(=O)CN(C(=O)Cn1nnc(-c2ccc(F)cc2)n1)C1CCCC1 | inactive |

| SMILES | max dye-equivalent concentration |
| --- | --- |
| CCOC(=O)CSc1nnc(NC(=O)c2cccc(S(=O)(=O)N3CCCCC3)c2)s1 | inactive |
| Cc1cc(C)cc(NC(=O)C2CCN(c3nc(C)cc(C)n3)CC2)c1 | inactive |
| OCCCNCc1ccccn1 | inactive |
| Cn1c(SCC(=O)Nc2cccc(NC(=O)c3cccs3)c2)nnc1-c1ccncc1 | inactive |
| CC(=O)OC(C)C[N+](C)(C)C (centres undefined) | 500 nM (active) |
| Cc1cc2c(=O)n(C)c(SCC(=O)c3cc4ccccc4o3)nc2s1 | inactive |
| O=C(NCc1ccco1)c1cnn2c(C(F)(F)F)cc(-c3ccco3)nc12 | 260 nM (active) |
| CCOC(=O)C1(Cc2ccc(O)cc2)NC(c2ccccc2F)C2C(=O)N(C)C(=O)C21 (centres undefined) | inactive |
| Oc1ccc(Cn2cc[nH]c2=S)cc1 | inactive |
| N=C(CC(=O)Nc1ccccn1)c1ccccc1 | inactive |
| COc1ccc(CNc2ncncc2-c2ccccc2OC)c(OC)c1 | inactive |
| O=C(CSc1nnnn1-c1ccc2c(c1)CCC2)Nc1ccc2c(c1)OCCO2 | inactive |
| CCOC(=O)c1cc(-c2nnc(-c3cc(OC)c(OC)c(OC)c3)o2)c(C)nc1C | 24 nM (active) |
| CCCNS(=O)(=O)c1ccc(CCC(=O)NCc2cccnc2)cc1 | inactive |
| Cc1cc(C(=O)CC#N)c(C)n1CC(F)(F)F | inactive |
| CCOC(=O)C1=C(C)NC(C)=C(C(=O)OCC)C1c1ccccn1 | 290 nM (active) |
| Cc1cc(C)c(C#N)c(SCc2ccccc2C(=O)O)n1 | 13 nM (active) |
| Cc1cc(=O)n2nc(N3CCCC(C(=O)N4CCN(C)CC4)C3)sc2n1 (centres undefined) | inactive |
| CCS(=O)(=O)NCCc1ccc(OC)c(OC)c1 | inactive |
| Cc1cc2c(cc1C)NC(c1ccccn1)C1=C(CC(C)(C)CC1=O)N2 (centres undefined) | inactive |
| CC1=C(C(=O)Nc2ccccc2)C(c2cccs2)C(C#N)=C(SCC#N)N1 (centres undefined) | inactive |
| Cc1ccc2c(NC(=O)C3CC3)cccc2n1 | inactive |
| O=C(NCc1ccc2c(c1)OCO2)c1ccc2c(c1)C(=O)N(CC1CCCO1)C2=O (centres undefined) | inactive |
| Cc1ccc2cccc(O)c2[n+]1[O-] | 17 nM (active) |
| COc1ccccc1NC(=O)c1ccc(C)s1 | inactive |
| CC(C)Cn1c(N)c(C(=O)NCc2cccs2)c2nc3ccccc3nc21 | 280 nM (active) |

| SMILES | max dye-equivalent concentration |
| --- | --- |
| CCN(CCCCOC(=O)c1ccc(OC)c(OC)c1)C(C)Cc1ccc(OC)cc1 (centres undefined) | inactive |
| O=S(=O)(O)c1nc2ccccc2n1Cc1ccc(Cl)cc1 | inactive |
| Cc1ccc(S(=O)(=O)C(C#N)c2nc3ccccc3nc2N2CCCC2)cc1C (centres undefined) | 150 nM (active) |
| O=C(NCCc1ccccn1)c1ccc(COc2ccccc2)o1 | inactive |
| COc1ccc(-n2c(C)nc3c(cnn3-c3ccccc3)c2=O)cc1 | inactive |
| COCCNC(=O)c1ccccc1-c1nc(-c2ccccc2Cl)no1 | inactive |
| Cc1ccccc1N1CCN(S(=O)(=O)C[C@@]23CC[C@H](C[C@H]2NC(=O)[C@@H](N)CCS(C)(=O)=O)C3(C)C)CC1 | inactive |
| CCOc1cc(CO)ccc1OCC(=O)N1CCCCC1 | inactive |
| COCc1nnc(NC(=O)CS(=O)(=O)Cc2ccccc2)s1 | inactive |
| N#CCSc1nc2ccccc2c(=O)n1-c1ccccc1 | inactive |
| CC(NCCO)C(=O)C12CC3CC(CC(C3)C1)C2 (centres undefined) | 36 nM (active) |
| CS(=O)(=O)N(CC(=O)N1CCN(c2cccc(Cl)c2)CC1)c1ccccc1 | inactive |
| O=C(Nc1ccc2c(c1)OCCO2)C1CCCN(c2ncccn2)C1 (centres undefined) | inactive |
| CCOC(=O)c1c(C)[nH]c(C(=O)COc2ccc3c(c2)OCO3)c1C | inactive |
| CC1(C)CC(=O)c2cc(OCC(=O)NCC3CCCO3)ccc2O1 (centres undefined) | 1700 nM (active) |
| CC(=NCc1ccco1)C1=C(O)c2ccccc2C1=O | inactive |
| Fc1ccc(-c2nnc(CSc3nnc(-c4ccc5c(c4)OCO5)o3)o2)cc1 | inactive |
| CCCCn1nnnc1NCc1cc(OC)c(OC)c(OC)c1 | inactive |
| CCOC(=O)c1csc(NC(=O)c2ccc(S(=O)(=O)N3CCCC3)cc2)n1 | inactive |
| CCOc1ccc(NC(=O)CC2NCCNC2=O)cc1 (centres undefined) | inactive |
| N#Cc1ccc(CSc2nnc(-c3ccccn3)n2-c2ccc(Cl)cc2)cc1 | inactive |
| Cc1cc(C)nc(NC(=O)C(C)N2C(=O)c3ccccc3C2=O)n1 (centres undefined) | inactive |
| CC(C)(C)C(=O)CCN1C(=O)C2(OCCO2)c2ccccc21 | inactive |
| CC(=O)OCC(=O)[C@@]1(O)CC[C@@H]2[C@H]3CCC4=CC(=O)C=C[C@]4(C)[C@]3(F)[C@@H](O)C[C@@]21C | inactive |
| N#Cc1c2c(c(N3CCN(CCO)CC3)n3c1nc1ccccc13)CCCC2 | 26 nM (active) |
| O=c1[nH][nH]c(=O)c2cc(N3CCCC3)ccc12 | 53 nM (active) |
